Laboratory results reported in PubChem BioAssay AID1159580 (chemical genetic matrix, 2015).
In all, about 5,500 compounds went through this assay and about 2,000 (36%) were called active. Roughly 18% stayed inconclusive and do not appear here. No stated cut-off is given here; in the data, active means normalized growth mostly below about 0.91 (no sharp cut-off); inconclusive means no clear call, values can overlap the other calls; inactive means mostly above about 0.92. The list shows a part of the results.

Assay: chemical genetic growth profiling, strain panel (AID 1159580);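 further: tested at 20 µM; growth read once vehicle control cultures reached saturation at 30 °C; 1 = growth at the plate median or of vehicle wells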
Details: S. cerevisiae deletion strains, growth OD

Measured: normalized growth

Cc1ccc(Nc2ccnc3cc(Cl)ccc23)cc1F
active: locus YHR030C, strain SLT2, stronger effect = lower value 0.826
inactive: locus YAR019C, strain CDC15, stronger effect = lower value 0.997 | locus YBL105C, strain PKC1, stronger effect = lower value 0.993 | locus YBR135W, strain CKS1, stronger effect = lower value 0.995 | locus YBR136W, strain MEC1, stronger effect = lower value 0.995 | locus YBR160W, strain CDC28, stronger effect = lower value 0.988 | locus YDL017W, strain CDC7, stronger effect = lower value 1 | locus YDL028C, strain MPS1, stronger effect = lower value 0.991 | locus YDL101C, strain DUN1, stronger effect = lower value 0.992 | locus YDL108W, strain KIN28, stronger effect = lower value 0.995 | locus YDL132W, strain cdc53, stronger effect = lower value 0.987 | locus YDL214C, strain PRR2, stronger effect = lower value 0.942 | locus YDR052C, strain DBF4, stronger effect = lower value 0.991 | locus YDR054C, strain cdc34, stronger effect = lower value 0.985 | locus YDR226W, strain ADK1, stronger effect = lower value 0.997 | locus YDR477W, strain SNF1, stronger effect = lower value 0.946 | locus YER123W, strain YCK3, stronger effect = lower value 0.918 | locus YER133W, strain GLC7, stronger effect = lower value 0.96 | locus YFL009W, strain cdc4, stronger effect = lower value 0.983 | locus YFL029C, strain CAK1, stronger effect = lower value 0.986 | locus YFR003C, strain YPI1, stronger effect = lower value 0.996 | locus YFR019W, strain FAB1, stronger effect = lower value 0.943 | locus YFR028C, strain CDC14, stronger effect = lower value 0.989 | locus YGR040W, strain KSS1, stronger effect = lower value 0.945 | locus YGR052W, strain FMP48, stronger effect = lower value 1.06 | locus YGR092W, strain DBF2, stronger effect = lower value 0.973 | locus YHR079C, strain IRE1, stronger effect = lower value 0.96 | locus YHR082C, strain KSP1, stronger effect = lower value 1 | locus YHR205W, strain SCH9, stronger effect = lower value 0.915 | locus YIL147C, strain SLN1, stronger effect = lower value 0.992 | locus YJL095W, strain BCK1, stronger effect = lower value 0.905 | locus YJL128C, strain PBS2, stronger effect = lower value 0.935 | locus YJL157C, strain FAR1, stronger effect = lower value 0.965 | locus YJR016C, strain ILV3, stronger effect = lower value 0.998 | locus YJR066W, strain TOR1 (second series), stronger effect = lower value 0.946 | locus YJR066W, strain TOR1, stronger effect = lower value 0.967 | locus YKL048C, strain ELM1, stronger effect = lower value 0.943 | locus YKL067W, strain YNK1, stronger effect = lower value 0.937 | locus YKL101W, strain HSL1, stronger effect = lower value 0.951 | locus YKL193C, strain SDS22, stronger effect = lower value 0.997 | locus YKL203C, strain TOR2, stronger effect = lower value 0.977 | locus YLR113W, strain HOG1, stronger effect = lower value 0.924 | locus YLR133W, strain CKI1, stronger effect = lower value 0.94 | locus YLR403W, strain SFP1, stronger effect = lower value 0.951 | locus YML070W, strain DAK1, stronger effect = lower value 0.947 | locus YMR001C, strain CDC5, stronger effect = lower value 0.995 | locus YMR205C, strain PFK2 (second series), stronger effect = lower value 0.956 | locus YMR277W, strain FCP1, stronger effect = lower value 0.995 | locus YNL006W, strain LST8, stronger effect = lower value 1.01 | locus YNL020C, strain ARK1, stronger effect = lower value 0.943 | locus YNL161W, strain CBK1, stronger effect = lower value 1 | locus YNL183C, strain NPR1, stronger effect = lower value 0.936 | locus YNL207W, strain RIO2, stronger effect = lower value 0.997 | locus YNL222W, strain SSU72, stronger effect = lower value 1 | locus YNL307C, strain MCK1 (second series), stronger effect = lower value 0.918 | locus YOL078W, strain AVO1, stronger effect = lower value 0.997 | locus YOL136C, strain PFK27, stronger effect = lower value 0.934 | locus YOR061W, strain CKA2, stronger effect = lower value 0.978 | locus YOR119C, strain RIO1, stronger effect = lower value 1.04 | locus YOR231W, strain MKK1, stronger effect = lower value 0.972 | locus YOR329C, strain SCD5, stronger effect = lower value 0.996 | locus YPL031C, strain PHO85, stronger effect = lower value 0.947 | locus YPL153C, strain RAD53, stronger effect = lower value 0.938 | locus YPL204W, strain HRR25, stronger effect = lower value 0.927 | locus YPL209C, strain IPL1, stronger effect = lower value 0.998 | locus YPL256C, strain CLN2, stronger effect = lower value 0.92 | locus YPR025C, strain CCL1, stronger effect = lower value 0.99 | locus YPR106W, strain ISR1, stronger effect = lower value 0.994 | locus YPR111W, strain DBF20, stronger effect = lower value 0.976 | strain NNK1, stronger effect = lower value 0.981 | strain TSCII, stronger effect = lower value 0.99
